Results taken from PubChem BioAssay (EPA / NIEHS).
Activity calls are given as the source filed them. How the source made its calls: active means hit-call score of the fitted dose curve at least 0.9, where 1 is the maximum; inactive means score below 0.9.

Experiments:
[1] = ATG_M_32_CIS: Attagene CIS-FACTORIAL HepG2 Assay for M32 Transcription Factor (Internal Marker) (AID 2282949); conditions: HepG2 Attagene cis-factorial M32 reporter, mRNA; actives raise or lower the signal;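 further: background control marker of the multiplexed CIS panel rather than a real target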
Procedure, shortened: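 Using DMSO as baseline, bidirectional curve fits were applied to reporter mRNA signals. These came from transiently transfected HepG2 cells exposed for 24 h, with RNA analysed by RT-PCR, FAM primer extension, HpaI digestion and CE.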

[2] = ATG_M_06_CIS: Attagene CIS-FACTORIAL HepG2 Assay for M06 Transcription Factor (Internal Marker) (AID 2282950); conditions: HepG2 Attagene CIS-FACTORIAL M06 internal marker reporter; actives raise or lower the signal
Procedure, shortened: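 Read-out is fluorescence of labelled reporter cDNA fragments resolved by capillary electrophoresis after RT-PCR. Cells: HepG2 carrying transfected cis-promoter reporter units, treated 24 h. Gain or loss of signal fitted relative to DMSO.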

[3] = target: Hypoxia-inducible factor 1-alpha (Homo sapiens) (UniProt Q16665); experiment: ATG_HIF1a_CIS: Attagene CIS-FACTORIAL HepG2 Assay for human Hypoxia Inducible Factor 1 (HIF1A) (AID 2282951); conditions: HepG2 Attagene cis-factorial HIF1a reporter transcription; actives raise or lower the signal
Hypoxia-inducible factor 1-alpha (Homo sapiens), sequence (Q16665 whole entry, looked up): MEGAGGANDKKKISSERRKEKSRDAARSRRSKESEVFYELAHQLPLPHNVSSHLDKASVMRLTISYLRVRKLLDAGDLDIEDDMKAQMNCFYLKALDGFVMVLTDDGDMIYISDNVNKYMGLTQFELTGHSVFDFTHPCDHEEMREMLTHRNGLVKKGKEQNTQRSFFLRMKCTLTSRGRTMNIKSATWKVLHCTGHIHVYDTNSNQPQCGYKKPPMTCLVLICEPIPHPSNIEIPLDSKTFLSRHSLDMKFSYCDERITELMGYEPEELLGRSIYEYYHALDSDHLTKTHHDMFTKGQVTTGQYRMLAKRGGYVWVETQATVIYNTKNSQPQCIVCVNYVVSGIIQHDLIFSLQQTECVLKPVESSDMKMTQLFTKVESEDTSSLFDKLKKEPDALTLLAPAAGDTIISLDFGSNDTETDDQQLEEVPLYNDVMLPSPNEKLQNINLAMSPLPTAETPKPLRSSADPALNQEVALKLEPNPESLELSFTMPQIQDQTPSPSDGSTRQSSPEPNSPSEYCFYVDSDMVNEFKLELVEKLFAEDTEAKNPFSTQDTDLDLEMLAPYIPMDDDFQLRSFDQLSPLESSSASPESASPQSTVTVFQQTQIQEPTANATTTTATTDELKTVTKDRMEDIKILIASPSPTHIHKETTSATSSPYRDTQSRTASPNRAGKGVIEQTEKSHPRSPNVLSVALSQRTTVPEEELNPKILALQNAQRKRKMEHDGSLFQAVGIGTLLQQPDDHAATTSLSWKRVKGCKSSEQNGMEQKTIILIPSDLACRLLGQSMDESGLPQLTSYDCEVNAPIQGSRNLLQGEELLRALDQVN
Procedure, shortened: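 After 24 h chemical exposure of reporter-transfected HepG2 cells, reporter cDNA was PCR-amplified, labelled by 6-FAM primer extension (2 min 95 C, 20 s 68 C, 10 min 72 C), HpaI-cut (2 h, 37 C) and analysed by CE.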

[4] = target: Hepatocyte nuclear factor 6 (Homo sapiens) (UniProt Q9UBC0); experiment: ATG_HNF6_CIS: Attagene CIS-FACTORIAL HepG2 Assay for human Hepatocyte Nuclear Factor 6 (HNF6) (AID 2282952); conditions: HepG2 Attagene cis-factorial HNF6 reporter transcription; actives raise or lower the signal
Hepatocyte nuclear factor 6 (Homo sapiens), sequence (Q9UBC0 whole entry, looked up): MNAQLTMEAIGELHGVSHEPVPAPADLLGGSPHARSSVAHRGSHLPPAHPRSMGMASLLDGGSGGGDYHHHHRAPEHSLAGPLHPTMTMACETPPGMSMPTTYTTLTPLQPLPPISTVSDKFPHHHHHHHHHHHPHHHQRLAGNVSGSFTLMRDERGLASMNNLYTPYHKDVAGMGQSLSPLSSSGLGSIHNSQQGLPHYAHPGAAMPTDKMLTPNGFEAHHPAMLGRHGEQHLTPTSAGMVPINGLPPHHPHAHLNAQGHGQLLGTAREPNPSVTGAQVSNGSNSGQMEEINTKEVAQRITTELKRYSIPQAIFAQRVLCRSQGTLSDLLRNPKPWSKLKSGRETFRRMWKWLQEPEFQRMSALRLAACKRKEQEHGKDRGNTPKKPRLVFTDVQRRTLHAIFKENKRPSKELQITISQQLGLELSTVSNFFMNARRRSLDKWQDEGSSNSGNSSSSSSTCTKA
Procedure, shortened: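 Activity values derive from bidirectional fitting against DMSO of reporter mRNA levels, measured by capillary electrophoresis of labelled RT-PCR products from HepG2 cells exposed 24 h.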

[5] = target: Heat shock factor protein 1 (Homo sapiens) (UniProt Q00613); experiment: ATG_HSE_CIS: Attagene CIS-FACTORIAL HepG2 Assay for human Heat Shock Transcription Factor 1 (HSE) (AID 2282953); conditions: HepG2 HSE cis-reporter, Attagene RNA transcription; actives raise or lower the signal
Heat shock factor protein 1 (Homo sapiens), sequence (Q00613 whole entry, looked up): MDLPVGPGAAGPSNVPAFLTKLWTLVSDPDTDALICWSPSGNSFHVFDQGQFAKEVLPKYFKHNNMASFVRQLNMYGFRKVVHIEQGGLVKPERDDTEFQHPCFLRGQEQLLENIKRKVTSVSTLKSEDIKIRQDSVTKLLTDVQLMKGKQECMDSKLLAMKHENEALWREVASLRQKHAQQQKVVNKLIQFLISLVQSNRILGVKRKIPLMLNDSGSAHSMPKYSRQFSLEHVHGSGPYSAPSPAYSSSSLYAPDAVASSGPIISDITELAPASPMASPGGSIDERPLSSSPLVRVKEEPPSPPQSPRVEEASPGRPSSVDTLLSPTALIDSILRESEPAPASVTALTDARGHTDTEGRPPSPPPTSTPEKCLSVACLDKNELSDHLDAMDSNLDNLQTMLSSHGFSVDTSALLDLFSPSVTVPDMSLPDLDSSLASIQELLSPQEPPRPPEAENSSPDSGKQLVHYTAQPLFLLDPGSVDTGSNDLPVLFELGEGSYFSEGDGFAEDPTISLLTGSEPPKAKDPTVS
Procedure, shortened: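 HepG2, transient MRTU transfection, cis-promoter reporters (endogenous TF activity). 24 h compound. RNA → oligo(dT) RT → PCR → 6-FAM primer extension → HpaI cut → CE. Bidirectional fit vs DMSO.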

[6] = ATG_MRE_CIS: Attagene CIS-FACTORIAL HepG2 Assay for human Metal Responsive Element (MRE) (AID 2282954); conditions: HepG2 MRE cis-reporter transcription, Attagene multiplex; actives raise or lower the signal
Procedure, shortened: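 Multiplexed cis-reporter assay in human HepG2 liver cells, 24 h incubation with test chemical. Reporter transcripts measured by RT-PCR and capillary electrophoresis; values from bidirectional curve fitting versus DMSO.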

[7] = ATG_ISRE_CIS: Attagene CIS-FACTORIAL HepG2 Assay for human Interferon Regulatory Factor 1 (IRF1) binding to an Interferon-Stimulated Response Element (ISRE) (AID 2282948); conditions: HepG2 ISRE cis-reporter (Attagene), mRNA transcription readout; actives raise or lower the signal
Procedure, shortened: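 Uses HepG2 liver cells transfected with cis-regulated reporters and measures mRNA 24 h post-dosing through RT-PCR, primer-extension labelling and capillary electrophoresis, with DMSO as negative control.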

[8] = ATG_PBREM_CIS: Attagene CIS-FACTORIAL HepG2 Assay for human Phenobarbital-responsive Enhancer Module (PBREM) (AID 2282955); conditions: HepG2 PBREM cis-reporter, Attagene multiplexed transcription; actives raise or lower the signal
Procedure, shortened: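 Measures endogenous factor action on a phenobarbital-responsive enhancer module. HepG2 transiently carrying cis reporters, 24 h treatment, mRNA read-out by RT-PCR plus capillary electrophoresis.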

Measured: AC50

Cc1ccc(S)cc1
inactive: [1] | [2] | [3] | [6]
active: [4] 100 µM | [5] 161 µM

CC(C)[C@H]1CC[C@@H](C)CC1=O
inactive: [7] | [2] | [4] | [5] | [6]

Clc1sc(Cl)c(Cl)c1Cl
not listed: [2] | [5]
inactive: all other assays above

Fc1c(F)c(F)c(Br)c(F)c1F
not listed: [2]
inactive: all other assays above

CCCCCNCCCCC
not listed: [1] | [5]
inactive: all other assays above

C=C(C)[C@@H]1CC[C@@H](C)C[C@@H]1O
not listed: [3] | [8]
inactive: all other assays above

CCCCCC(CO)CCC (stereo unspecified)
not listed: [1] | [8]
inactive: all other assays above

CC[Si](OC(C)=O)(OC(C)=O)OC(C)=O
active: [8] 18.7 µM
not listed: [5]
inactive: all other assays above

O=C[C@@H](O)[C@H](O)[C@H](O)CO
not listed: [2]
inactive: all other assays above

CCN(CC)CCOC(=O)c1ccc(N)cc1
not listed: [3]
inactive: all other assays above

C=C(C)C(=O)Nc1ccc(Cl)c(Cl)c1
active: [6] 18.9 µM | [8] 27.8 µM
not listed: [1]
inactive: all other assays above

CCCCCCCCCCCCCCCC(=O)OC[C@H](O)[C@H]1OC(=O)C(O)=C1O
inactive: [7] | [1] | [4] | [6]
active: [3] 131 µM | [5] 24.1 µM

CNC[C@H](O)c1cccc(O)c1
not listed: [2] | [5]
inactive: all other assays above

O=c1[nH]c(=O)n([C@H]2CCCO2)cc1F
not listed: [3]
inactive: all other assays above

CC(CN1c2ccccc2Sc2ccccc21)N(C)C (stereo unspecified)
active: [6] 40.7 µM
not listed: [2] | [3]
inactive: all other assays above

CCCCCCCCCCCCN(CCCCCCCCCCCC)CCCCCCCCCCCC
not listed: [7]
inactive: all other assays above

CC(=O)C(=O)O
active: [3] 33.9 µM
not listed: [6] | [7]
inactive: all other assays above

C=O
not listed: [2]
inactive: all other assays above

NCCCCCCN
inactive: [7] | [2] | [4] | [5] | [6]

CN1[C@@H]2CC(OC(=O)[C@H](CO)c3ccccc3)C[C@H]1[C@@H]1O[C@@H]12 (stereo partly specified)
inactive: [1] | [2] | [6] | [8]

OCCOc1cccc(OCCO)c1
not listed: [3] | [5]
inactive: all other assays above

CC(C)=CCCC(C)=CCCC(C)=CCO
not listed: [2] | [8]
inactive: all other assays above

COc1ccc(NC(=O)CC(C)=O)cc1
not listed: [1]
inactive: all other assays above

CCCOCC(C)O (stereo unspecified)
active: [3] 24.8 µM
not listed: [7] | [8]
inactive: all other assays above

CCCCOCCOCCOCCOCCO
inactive: [1] | [3] | [4] | [5] | [6]

CC1(C)OC[C@@H]2O[C@@]3(C(=O)O)OC(C)(C)O[C@H]3[C@@H]2O1
inactive: [7] | [1] | [3] | [4] | [6]

O=c1oc(=O)c2cc3c(=O)oc(=O)c3cc12
not listed: [5]
inactive: all other assays above
